Data from PubChem BioAssay (Tox21).
Results filed as inconclusive are left out. Calls of active or inactive are those of the source. Calls come from the whole dose curve; as a rule, active = well fitted curve in the direction sought with a large enough effect in the repeat runs; inconclusive = weak or mixed curves; inactive = no such curve, though single readings can be large; an effect the other way counts as inactive or inconclusive.

Columns and labels:
[1] = qHTS RealTime-Glo MT Cell Viability Assay in HEK293 cells - 32 hour (AID 1224868); note: top concentration of the series differs between compounds; nearly all actives have a fitted effect of over 50% in size
In short: (§1)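 Viability tracked continuously by luminescence as live cells reduce a prosubstrate for NanoLuc; HEK293 cells preincubated 5 h, compound-treated at 37 C, and read at 0, 8, 16, 24, 32 and 40 h.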

[2] = A CellTox Green Cytotoxicity Assay to monitor cytotoxicity in HEK293 cells - 0 hour (AID 1224869); note: nearly all actives have a fitted effect of over 50% in size
In short: (§2)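 Cells (HEK293, 600/well) and dye reagent are dispensed together. After 5 h at 37 C, 23 nL compound is pinned in. Plates stay at 37 C for 40 h with fluorescence read at 0h, 8h, 16h, 24h, 32h and 40h.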

[3] = qHTS RealTime-Glo MT Cell Viability Assay in HepG2 cells - 40 hour (AID 1224870); note: nearly all actives have a fitted effect of over 50% in size
In short: (§3)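 Real-time viability: cells seeded at 600 per well together with NanoLuc and cell-permeant prosubstrate, compounds added after 5 h incubation. Luminescence tracked at 0, 8, 16, 24, 32 and 40 h of exposure.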

[4] = A CellTox Green Cytotoxicity Assay to monitor cytotoxicity in HEK293 cells - 40 hour (AID 1224871); note: nearly all actives have a fitted effect of over 45% in size
In short: as §2

[5] = qHTS RealTime-Glo MT Cell Viability Assay in HEK293 cells - 16 hour (AID 1224872); note: top concentration of the series differs between compounds; nearly all actives have a fitted effect of over 50% in size
In short: as §1

[6] = qHTS RealTime-Glo MT Cell Viability Assay in HepG2 cells - 8 hour (AID 1224873); note: nearly all actives have a fitted effect of over 55% in size
In short: as §3

[7] = qHTS RealTime-Glo MT Cell Viability Assay in HEK293 cells - 40 hour (AID 1224874); conditions: RealTime-Glo luminescence, hits give low values; note: nearly all actives have a fitted effect of over 50% in size
In short: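 Real-time viability in HEK293: signal arises when living cells convert a prosubstrate for NanoLuc in the medium, so luminescence tracks viable cell number. Compound (23 nL, DMSO) added 5 h post-seeding; kinetic reads at 0–40 h, 37 C.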

[8] = A CellTox Green Cytotoxicity Assay to monitor cytotoxicity in HEK293 cells - 24 hour (AID 1224875); note: series mostly up to about 77 µM; nearly all actives have a fitted effect of over 45% in size
In short: as §2

[9] = A CellTox Green Cytotoxicity Assay to monitor cytotoxicity in HepG2 cells - 16 hour (AID 1224876); note: nearly all actives have a fitted effect of over 45% in size
In short: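 Cells and non-lytic dye reagent are dispensed together (600 HepG2 cells/well) and incubated 5 h before DMSO compound transfer. Kinetic fluorescence is then recorded in the same wells during 40 h at 37 C.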
% is set by controls: 0 for no effect and ±100 for the full control effect.

CN(C)c1ccncc1
inactive: outcome [1] | outcome [2] | outcome [3] | Potency [4] | outcome [5] | outcome [6] | max response [7] -16.5% | Potency [8] | Potency [9]

C[n+]1ccccc1/C=N/O
inactive: outcome [1] | outcome [2] | outcome [3] | Potency [4] | outcome [5] | outcome [6] | max response [7] 0.0286% | Potency [8] | Potency [9]

COc1cnc(NS(=O)(=O)c2ccc(N)cc2)nc1
inactive: outcome [1] | outcome [2] | outcome [3] | Potency [4] | outcome [5] | outcome [6] | max response [7] 3.91% | Potency [8] | Potency [9]

CCCCS
inactive: outcome [1] | outcome [2] | outcome [3] | outcome [5] | outcome [6] | max response [7] 0.118% | Potency [9]

Cc1ccc(O)c(C(=O)c2ccccc2)c1
inactive: outcome [1] | outcome [2] | outcome [3] | Potency [4] | outcome [5] | outcome [6] | max response [7] -5.5% | Potency [8] | Potency [9]

CCCCC(CC)CCC(CC(C)C)OS(=O)(=O)O (stereo not given)
inactive: outcome [1] | outcome [2] | outcome [3] | Potency [4] | outcome [5] | max response [7] -2.38% | Potency [8] | Potency [9]

CC(C)(C)NCC(O)COc1cccc2c1CCC(=O)N2 (stereo not given)
inactive: outcome [1] | outcome [2] | outcome [3] | Potency [4] | outcome [5] | outcome [6] | max response [7] 5.27% | Potency [8] | Potency [9]

O=C1CCCc2c(O)cccc21
inactive: outcome [1] | outcome [2] | outcome [3] | outcome [5] | outcome [6] | max response [7] 3.41% | Potency [8] | Potency [9]

CC12CCCC=C1C(=O)OC2=O (stereo not given)
inactive: outcome [1] | outcome [2] | outcome [3] | Potency [4] | outcome [5] | outcome [6] | max response [7] 7.32% | Potency [8] | Potency [9]

O=C(O)COc1ccc2ccccc2c1
inactive: outcome [1] | outcome [2] | outcome [3] | Potency [4] | outcome [5] | Potency [8] | Potency [9]

COc1cc(S(N)(=O)=O)cc(C(=O)O)c1OC
inactive: outcome [1] | outcome [2] | outcome [3] | Potency [4] | outcome [5] | outcome [6] | max response [7] 0.543% | Potency [8] | Potency [9]

CNCCc1ccccn1
inactive: outcome [2] | outcome [3] | Potency [4] | outcome [5] | outcome [6] | Potency [8] | Potency [9]

Cc1cc(C)c(C)c(C)c1
inactive: outcome [1] | outcome [2] | outcome [3] | outcome [5] | outcome [6] | max response [7] -10% | Potency [8] | Potency [9]

CC(C)(C)OC(=O)c1ccccc1C(=O)O
inactive: outcome [1] | outcome [2] | outcome [3] | Potency [4] | outcome [5] | outcome [6] | max response [7] 0.795% | Potency [8] | Potency [9]

CN(C)CCC[C@@]1(c2ccc(F)cc2)OCc2cc(C#N)ccc21
inactive: outcome [2] | outcome [3] | Potency [4] | outcome [5] | max response [7] -9.59% | Potency [8] | Potency [9]

CC1(C)S[C@@H]2[C@H](NC(=O)Cc3ccccc3)C(=O)N2[C@H]1C(=O)O (tested in a mixture with another compound)
inactive: outcome [1] | outcome [2] | outcome [3] | Potency [4] | outcome [5] | outcome [6] | max response [7] -2.11% | Potency [8] | Potency [9]

N#Cc1ccccc1C#N
inactive: outcome [1] | outcome [2] | outcome [3] | Potency [4] | outcome [5] | outcome [6] | Potency [8] | Potency [9]

O=C(O)Cc1ccccc1Oc1ccc(Cl)cc1Cl
inactive: outcome [1] | outcome [2] | outcome [3] | Potency [4] | outcome [5] | outcome [6] | max response [7] 4.29% | Potency [8] | Potency [9]

CCC(C)(C)C
inactive: outcome [1] | outcome [2] | outcome [3] | Potency [4] | outcome [5] | outcome [6] | max response [7] 2.63% | Potency [8] | Potency [9]

CC(O)C(CO)C(C)O (stereo not given)
inactive: outcome [1] | outcome [2] | outcome [3] | Potency [4] | outcome [5] | outcome [6] | max response [7] -0.0675% | Potency [8] | Potency [9]

CCCCCCCCCCCCCCCC/C=C/C1CC(=O)OC1=O (stereo not given)
inactive: outcome [1] | outcome [2] | outcome [3] | Potency [4] | outcome [5] | outcome [6] | max response [7] -0.0124% | Potency [8] | Potency [9]

C=CCCCCCCCCCCCCCC
inactive: cytotoxicity [2] -0.258% [at 15.8 µM] | activity change, negative = cytotoxic [3] -8.43% [at 15.8 µM] | cytotoxicity increase [4] 0.351% [at 15.8 µM] | activity change, negative = cytotoxicity [5] -2.4% [at 15.8 µM] | viability change, negative = cytotoxic [6] 2.93% [at 15.8 µM] | max response [7] 0.625% | activity change [8] -0.0594% [at 15.8 µM, hits give high values] | cytotoxicity increase [9] 2.79% [at 15.8 µM]

CC/C=C/CCCCCCCCCCOC(C)=O
inactive: outcome [1] | outcome [2] | outcome [3] | Potency [4] | outcome [5] | outcome [6] | Potency [8] | Potency [9]

COc1cc(C(=O)NC2CCCNC2)cc(OC)c1OC (stereo not given)
inactive: outcome [1] | outcome [2] | Potency [4] | outcome [5] | max response [7] 1.36% | Potency [8] | Potency [9]

Nc1nc(Cl)cc(Cl)n1
inactive: outcome [1] | outcome [2] | outcome [3] | Potency [4] | outcome [5] | outcome [6] | max response [7] 16.9% | Potency [8] | Potency [9]

C[C@H]1COc2c(C3(N)CC3)c(F)cc3c(=O)c(C(=O)O)cn1c23
inactive: outcome [1] | outcome [2] | outcome [3] | Potency [4] | outcome [5] | outcome [6] | max response [7] 1.9% | Potency [8] | Potency [9]

CC(C)C[P+](C)(CC(C)C)CC(C)C
inactive: outcome [1] | outcome [2] | outcome [3] | outcome [5] | outcome [6] | max response [7] -17.7% | Potency [9]
